This is part of a sample that, as a whole, favours compounds with a hit. Of some 79,000 tested, about 15% had one in any assay. Unmarked numbers belong to inactive results. The source made the active and inactive calls. Rule as the data show it: active = growth inhibition above about 70%; inactive = the rest.

A short description of assay [1]: NCI Yeast Anticancer Drug Screen. Data for the rad50 strain (AID 155).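 Also: 0% = growth of vehicle-only cultures of the same strain.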 To be noted: S. cerevisiae rad50 strain growth inhibition; at 50.0 µM; active compounds read high. A digest of the protocol:
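DNA repair mutant yeast, compound exposure, growth read-out; inhibition is taken relative to vehicle.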

Assay [2] is described as follows: NCI Yeast Anticancer Drug Screen. Data for the mec2-1 strain (AID 157). The settings on record: S. cerevisiae mec2-1 strain, at 50.0 µM, active compounds read high. A digest of the protocol: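 Growth inhibition is read against vehicle-treated controls after compound exposure of the mec2-1 yeast strain, which is defective in DNA damage repair or cell cycle control.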
A short description of assay [3]: NCI Yeast Anticancer Drug Screen. Data for the sgs1 mgt1 strain (AID 161).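 Also: 0% = growth of cultures given vehicle only.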 The settings on record: S. cerevisiae sgs1 mgt1 strain, at 50.0 µM, active compounds read high. A digest of the protocol:
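This yeast growth screen uses a strain with defined DNA-repair lesions; compound-treated growth is compared with vehicle-treated growth.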

A short description of assay [4]: NCI Yeast Anticancer Drug Screen. Data for the cln2 rad14 strain (AID 165).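 Also: 0% = growth equal to vehicle treated cultures.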 To be noted: S. cerevisiae cln2 rad14 strain, at 50.0 µM, active compounds read high. A digest of the protocol: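 Growth inhibition, relative to vehicle-treated controls, is the read-out. The test organism is a yeast strain with defined genetic alterations, cln2 rad14.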
Assay [5] in a line: NCI Yeast Anticancer Drug Screen. Data for the bub3 strain (AID 167). To be noted: S. cerevisiae bub3 mutant strain, at 50.0 µM, active compounds read high. A digest of the protocol: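 In this screen, a yeast mutant lacking normal mitotic checkpoint function is challenged with compound. Relative growth versus vehicle gives the inhibition value.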
A short description of assay [6]: NCI Yeast Anticancer Drug Screen. Data for the mlh1 rad18 strain (AID 175). To be noted: S. cerevisiae mlh1 rad18 strain growth inhibition; at 50.0 µM; active compounds read high. A digest of the protocol:
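Cells of a genetically altered yeast strain, deficient in DNA damage repair, were treated with compound. Their growth was then compared with that of vehicle-treated cultures to give inhibition.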

For `COC(OC)(c1ccccc1)c1ccccc1`, the growth inhibition was -33% in assay [1]; -27.4% in assay [2]; -33% in assay [3]; -11.1% in assay [4]; -40.6% in assay [5]; -18.6% in assay [6].

On to `CC1=C(O)CC(=O)C1`, for which the growth inhibition in assay [1] is -14%; in assay [2] it was -8.8%; in assay [3] it was -6.9%; in assay [4], 0.2%; in assay [5], 6.4%; in assay [6], -9.45%.

As to `COC(=O)N/N=C/c1cccnc1`, the growth inhibition in assay [1] was 2.05%; in assay [2], -6.6%; in assay [3], -3.05%; in assay [4] it was -72.2%; in assay [5], 9.8%; in assay [6] it was -26.8%.

As to `COC(=O)c1ccc(NC(C)=O)c([N+](=O)[O-])c1`, the growth inhibition is 3.35% in assay [1]; -7.7% in assay [2]; -11.4% in assay [3]; -21.9% in assay [4]; -26.1% in assay [5]; 16.4% in assay [6].

In the case of `C=CCNC(=S)Nc1cccc(C(C)OC(=O)NC(C)(C)C)c1` (stereo unspecified), the growth inhibition in assay [1] is 1.2%; in assay [2], 30.9%; in assay [3] it was 36.2%; in assay [4], -5.8%; in assay [5], 33.8%; in assay [6] it was 20.6%.

On to `CC1CCC(=N\O)/C(=N/O)C1` (stereo unspecified), for which the growth inhibition in assay [1] is 5.9%; in assay [2] it was -19.3%; in assay [3], -21.9%; in assay [4], -12.1%; in assay [5], 0.65%; in assay [6], -5.3%.

As to `O=C(Nc1cc(Cl)c(Cl)cc1Cl)OCc1ccc2c(c1)OCO2`, the growth inhibition was -12.1% in assay [1]; -32.3% in assay [2]; -14.4% in assay [3]; 6.25% in assay [4]; -25.2% in assay [5]; -14.6% in assay [6].

On to `CC(=O)Oc1ccc2c(=O)c(C(C)=O)coc2c1`, for which the growth inhibition in assay [1] was 7.45%; in assay [2], -11.3%; in assay [3] it was -3.15%; in assay [4], 14.4%; in assay [5] it was 4.2%; in assay [6] it was 14.7%.

With `O=C1N(c2ccccc2)C2(O)C(=O)c3ccccc3C2(O)N1c1ccccc1` (stereo unspecified), the growth inhibition is -10% in assay [1]; -2.15% in assay [2]; 15.6% in assay [3]; 16.5% in assay [4]; 3.1% in assay [5]; -4.5% in assay [6].

Consider `Cc1cc(Cl)ccc1-n1nc(C)c2c(N)nc(N)nc21`, for which the growth inhibition is 17.4% in assay [1]; 6.5% in assay [2]; 13.7% in assay [3]; -1.55% in assay [4]; 24.7% in assay [5]; 23.1% in assay [6].

With `C[N+]1(C)C/C(=C\c2ccncc2)C(=O)/C(=C/c2ccncc2)C1`, the growth inhibition in assay [1] was 0.3%; in assay [2] it was -2.45%; in assay [3] it was 14.3%; in assay [4], 5.3%; in assay [5], 1.1%; in assay [6], -10.2%.

Regarding `CCCCOC(=O)c1ccc(OC(=O)Nc2ccc(Cl)cc2)cc1`, the growth inhibition in assay [1] was 10.4%; in assay [2] it was 42.3%; in assay [3], 39%; in assay [4], -11.2%; in assay [5], 78.7% (active); in assay [6] it was 30.2%.

Regarding `O=C(OCCN1C(=O)c2cccc3c(Br)ccc(c23)C1=O)OCc1ccccc1`, the growth inhibition in assay [1] was 86.2% (active); in assay [2], 48.5%; in assay [3], 60.1%; in assay [4] it was 49.4%; in assay [5], 61.7%; in assay [6], 70.3% (active).

Turning to `COc1ccc2c(=O)c(O)c(-c3ccccc3)oc2c1`, the growth inhibition in assay [1] was 22.8%; in assay [2], -18.9%; in assay [3], 42.5%; in assay [4] it was 10.4%; in assay [5], 15.2%; in assay [6], 8.25%.

Take `CNc1ccccc1C(N)=S`: the growth inhibition is 5.9% in assay [1]; 2.5% in assay [2]; -2.95% in assay [3]; -26.1% in assay [4]; -5.55% in assay [5]; 11.8% in assay [6].

Take `CC(C)NCc1ccccc1Sc1ccccc1CNC(C)C`: the growth inhibition in assay [1] was 22.1%; in assay [2] it was 5.45%; in assay [3], 12.1%; in assay [4] it was 12.8%; in assay [5], 11.4%; in assay [6] it was 16.2%.

Take `CCC(OC(=O)Nc1ccc(S(=O)(=O)NC2CCCCC2)cc1)c1ccco1` (stereo unspecified): the growth inhibition in assay [1] is 26.9%; in assay [2], 3.65%; in assay [3], 26.8%; in assay [4], 10.8%; in assay [5] it was 5.65%; in assay [6] it was 4.15%.

Turning to `CCCCCCCCCCCCCCCCCC(=O)OCC(COC1OC(CS(=O)(=O)O)C(O)C(O)C1O)OC(=O)CCCCCCCCCCCCCCCCC` (stereo unspecified), the growth inhibition was 23.6% in assay [1]; 18.4% in assay [2]; 7.2% in assay [3]; 3.25% in assay [4]; -1.95% in assay [5]; 19.6% in assay [6].

In the case of `NCCCCCS(=O)(=O)O`, the growth inhibition is 17.4% in assay [1]; -1.15% in assay [2]; -0.85% in assay [3]; 4.05% in assay [4]; -0.65% in assay [5]; 8.65% in assay [6].

As to `O=C(CCC(O)(C(=O)c1ccccc1)c1ccccc1)c1ccccc1` (stereo unspecified), the growth inhibition is 9.25% in assay [1]; 9.5% in assay [2]; -0.1% in assay [3]; 6.35% in assay [4]; 0.4% in assay [5]; 26.4% in assay [6].

As for `Cc1ccc2oc(=O)c3c(O)c4cccc(OC5OC(C)C6O[C@@H](c7ccccc7)OC6C5OC5OC(C)C(O)C(O)C5O)c4c4oc(=O)c1c2c34` (stereo partly specified), the growth inhibition in assay [1] is 87.2% (active); in assay [2] it was 89.7% (active); in assay [3], 91.5% (active); in assay [4] it was 83.6% (active); in assay [5], 89.7% (active); in assay [6], 75.4% (active).

The values above are taken from PubChem BioAssay (NCI).
